Screening results as filed in PubChem.
Sampled rows, rich in hits. Any-hit rate of the full collection: about 11%.
HEK293 tox – HEK 293 cell cytotoxicity | AID 1345083 | HEK 293 viability, ATP luminescence (CellTiter-Glo), 48-72 h | 94,000 tested, 6.6% active | Potency, µM (series often up to 115 µM), for the others: at the top dose activity change, negative = cytotoxicity, most hits filed as inhibitors; note: % is set by controls: 0 for no effect and ±100 for the full control effect; nearly all actives have a fitted effect of over 60% in size
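HEK 293 cells seeded at 250 cells/well were exposed to compound for 48 or 72 hr at 37 degree Celsius. Viability taken as ATP content by CellTiter-Glo luminescence.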
NIH3T3 tox – kills NIH 3T3 cells; NIH 3T3 viability, CellTiter-Glo ATP luminescence, 48-72 h; 94,000 tested, 4.3% active; Potency, µM (titrated, usually from 96.7 µM), for inactives: at the top dose activity change, negative = cytotoxicity, actives largely listed as inhibitors; note: % is set by controls: 0 for no effect and ±100 for the full control effect; nearly all actives have a fitted effect of over 55% in size
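Luminescent ATP readout (CellTiter-Glo, 10 min RT) after 48 or 72 hr compound exposure of NIH 3T3 cells seeded at 400 cells/well in 1536-well format; quantitative HTS.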
FLuc inh – Photinus pyralis luciferase inhibition. P08659. purified P. pyralis luciferase, luminescence, biochemical. Potency, µM (top dose mostly 115 µM), actives largely listed as inhibitors. 76,000 tested, 2.5% active. AID 1347043; note: % is set by controls: 0 for no effect and ±100 for the full control effect; nearly all actives have a fitted effect of over 65% in size
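Cell-free enzyme assay, 10nM P. pyralis luciferase, luciferin and ATP each at 10uM. Inhibition profiled over a 6-point titration, read as luminescence.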
NPR1 antag – human Npr1 receptor antagonism; 76,000 tested, 1.6% active; P16066; Potency, µM (series often up to 46.3 µM), inactives show at the top dose activity change, negative = inhibition, most hits filed as inhibitors; HEK293 hNpr1 GloSensor cGMP, ANP-stimulated luminescence; AID 1347048; calls by dose curve; note: % is set by controls: 0 for no effect and ±100 for the full control effect; nearly all actives have a fitted effect of over 60% in size
Target sequence (P16066 whole entry, looked up): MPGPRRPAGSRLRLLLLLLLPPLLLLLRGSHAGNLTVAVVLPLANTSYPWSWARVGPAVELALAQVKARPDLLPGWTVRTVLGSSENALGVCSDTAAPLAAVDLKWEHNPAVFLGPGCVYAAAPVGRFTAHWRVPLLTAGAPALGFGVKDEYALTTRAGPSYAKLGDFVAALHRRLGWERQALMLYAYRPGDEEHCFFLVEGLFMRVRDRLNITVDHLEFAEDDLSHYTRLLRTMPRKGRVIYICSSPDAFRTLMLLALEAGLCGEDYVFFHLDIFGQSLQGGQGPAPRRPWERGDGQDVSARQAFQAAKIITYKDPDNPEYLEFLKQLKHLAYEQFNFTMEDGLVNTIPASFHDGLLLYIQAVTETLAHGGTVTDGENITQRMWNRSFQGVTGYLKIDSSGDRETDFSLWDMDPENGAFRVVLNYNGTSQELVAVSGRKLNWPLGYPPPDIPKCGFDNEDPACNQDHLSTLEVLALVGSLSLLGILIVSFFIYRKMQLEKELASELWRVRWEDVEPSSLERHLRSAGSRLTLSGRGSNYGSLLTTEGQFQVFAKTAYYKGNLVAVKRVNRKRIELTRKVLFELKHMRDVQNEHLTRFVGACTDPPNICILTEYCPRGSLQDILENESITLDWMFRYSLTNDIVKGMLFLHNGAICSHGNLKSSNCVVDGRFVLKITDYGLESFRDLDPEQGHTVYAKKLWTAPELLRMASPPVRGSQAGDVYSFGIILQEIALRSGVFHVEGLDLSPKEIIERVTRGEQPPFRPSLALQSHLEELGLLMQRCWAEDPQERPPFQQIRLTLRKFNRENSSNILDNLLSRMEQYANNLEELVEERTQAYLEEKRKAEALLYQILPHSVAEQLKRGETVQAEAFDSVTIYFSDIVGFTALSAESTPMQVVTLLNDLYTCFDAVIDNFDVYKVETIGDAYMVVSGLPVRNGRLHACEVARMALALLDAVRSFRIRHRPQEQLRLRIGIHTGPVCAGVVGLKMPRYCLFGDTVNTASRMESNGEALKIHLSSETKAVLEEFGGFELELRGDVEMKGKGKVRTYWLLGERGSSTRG
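HEK293 cells stably expressing human Npr1 and cGMP GloSensor pGS-40F, loaded 2 h with 2% GloSensor reagent, given compound 30 min at room temperature. Luminescence read before and 20 min after 0.1 nM hNppA.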
NPR1 antag cnf – confirmation of human Npr1 natriuretic peptide receptor antagonists. HEK293 hNpr1 cGMP GloSensor luminescence, ANP-stimulated. Potency, µM (titrated, usually from 57.6 µM), without a hit: top-dose activity change, negative = inhibition, actives largely listed as inhibitors. 1,400 tested, 76% active. shares compounds with NPR1 antag; calls by dose curve; note: nearly all actives have a fitted effect of over 70% in size
Npr2 selectivity – selectivity test of Npr1 antagonists against human Npr2; Potency, µM (doses to about 57.6 µM), without a hit: top-dose activity change, negative = inhibition, most hits filed as inhibitors; shares compounds with NPR1 antag; 1,400 tested, 67% active; HEK293 hNpr2 GloSensor cGMP luminescence, CNP-stimulated; calls by dose curve; note: nearly all actives have a fitted effect of over 70% in size
FLuc inh counter – FLuc enzyme inhibition, Npr1 counter-screen; 1,400 tested, 0.7% active; purified FLuc enzyme, luminescence, Km substrate; Potency, µM (doses to about 57.6 µM), inactives show at the highest dose activity change, negative = inhibition, actives largely listed as inhibitors; shares compounds with NPR1 antag; note: 0% is about no effect
GloSensor cGMP – control cell line activity, Npr1 antagonist counter-screen; shares compounds with NPR1 antag; HEK293 GloSensor cGMP, SNP-stimulated, luminescence; Potency, µM (doses to about 57.6 µM), for inactives: at the top dose activity change, negative = inhibition, actives largely listed as inhibitors; 1,400 tested, 69% active; AID 1347051; calls by dose curve; note: % is set by controls: 0 for no effect and ±100 for the full control effect; nearly all actives have a fitted effect of over 70% in size
Numbers without * were called inactive; i = inactive; ? = inconclusive; . = no result given; [ ] = remark or other dose. Unless noted, calls come from the whole dose curve; as a rule, active = well fitted curve in the direction sought with a large enough effect; inconclusive = small, poorly fitted or top-dose-only effect, or another doubt; inactive = no such curve, though single readings can be large; an effect the other way counts as inactive or inconclusive. Potency is the fitted concentration of half-maximal effect.

SMILES	HEK293 tox	NIH3T3 tox	FLuc inh	NPR1 antag	NPR1 antag cnf	Npr2 selectivity	FLuc inh counter	GloSensor cGMP
COc1ccc(-n2c(=O)c3c(n2Cc2ccccc2)CN(C(=O)c2cccc(O)c2)CC3)cc1	-4%	?	i	3%	.	.	.	.
Cc1c(C(C)NC(=O)c2cc(CC(C)C)nn2C)cnn1-c1ccccc1 (centres undefined)	-81%	-42%	i	0.28µM*	0.43µM*	0.48µM*	0%	0.43µM*
CC(C)c1ccc(CC(=O)N2CCCc3ncc(C(=O)Nc4cccc(Cl)c4)cc32)cc1	25µM*	?	i	11µM*	15µM*	17µM*	0%	22µM*
COc1ccc2nc(C[C@@H]3C[C@@H](C(C)C)[C@H](CN(Cc4ccccc4F)Cc4ccccc4F)C=C3C)[nH]c2c1	?	14µM*	i	1%	.	.	.	.
COc1ccc(C(=O)NC2CCCN(c3cc(-c4ccc(Cl)cc4)[nH]n3)C2)c(C)c1 (centres undefined)	-29%	-28%	i	?	?	?	-2%	?
O=C(NC1CC1)c1ccccc1OC1CN(Cc2cc(F)c(F)c(F)c2)C1	?	?	i	-10%	.	.	.	.
COc1ccc(CC(=O)NC2CCN(c3cc(-c4ccc(F)cc4)[nH]n3)CC2)cc1OC	?	?	i	11µM*	22µM*	19µM*	-1%	22µM*
COCCN1C(=O)[C@H]2CN(Cc3cccc(OC(F)(F)F)c3)C[C@H]2C1=O	-8%	-18%	i	-2%	.	.	.	.
O=C(C1CC(=O)N(c2n[nH]c3ccccc23)C1)N1CCC(c2noc3cc(F)ccc23)CC1 (centres undefined)	13µM*	14µM*	i	?	27µM*	?	-3%	27µM*
Cc1cc(F)cc(CN2CCc3nc(C(=O)NCC4CC4)oc3CC2)c1	?	?	i	22µM*	31µM*	28µM*	4%[86.2 µM]	28µM*
Cc1ccc(NC(=O)C2CCN(c3cc(C(F)(F)F)ncn3)CC2)cc1	?	?	i	8.9µM*	14µM*	15µM*	0%	12µM*
Cc1ccsc1C(=O)NCCn1c(C)cnc1C1CCC1	6%	i	i	-15%	.	.	.	.
